Values joined by “and” are separate entries in the source; they are usually repeats but may differ in a detail not shown here. Equal values may be shown once. Inconclusive results are not listed. Where a call stands in place of a potency, no number is given. Some compounds were tested as several samples or in several runs, with calls that do not always agree. Active and inactive are the calls of the source. Unless noted, the call rests on the fitted dose curve; in most records, active means well fitted curve in the direction sought with a large enough effect in the repeat runs; inconclusive means weak or mixed curves; inactive means no such curve, though single readings can be large; an effect the other way counts as inactive or inconclusive.
What was measured:
[1] = qHTS assay to identify aromatase inhibitors - cell viability counter screen (AID 743084);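 further: cells stimulated with testosterone during compound exposure; nearly all actives have a fitted effect of over 55% in size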; further: potency means the concentration at half of the fitted maximal effect
[2] = target: Aryl hydrocarbon receptor (Homo sapiens) (UniProt P35869); assay: qHTS assay to identify small molecule that activate the aryl hydrocarbon receptor (AhR) signaling pathway (AID 743085);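 further: HG2L7.5c1 human HepG2 liver cells with stably integrated DRE-driven firefly reporter; series mostly up to about 70 µM; nearly all actives have a fitted effect of over 15% in size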
Outline: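 Cell line HG2L7.5c1 (human hepatoma, 20× DRE-luc). Plated, 5 h 37C, compound/DMSO added, 24 h 37C. CellTiter-Fluor 30 min 37C → fluorescence; then ONE-Glo 30 min RT → luminescence.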

[3] = qHTS assay to identify small molecule that activate the aryl hydrocarbon receptor (AhR) signaling pathway - cell viability counter screen (AID 743086); further: nearly all actives have a fitted effect of over 45% in size; further: potency means the concentration at half of the fitted maximal effect
Outline: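 HepG2-AhR-luc (HG2L7.5c1) cells, 4000/well, treated 24 h at 37 C with compound; viability measured as CellTiter-Fluor fluorescence after 30 min in the same wells as the luciferase read.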

[4] = qHTS assay to identify small molecule antagonists of the peroxisome proliferator-activated receptor gamma (PPARg) signaling pathway - cell viability counter screen (AID 743194); conditions: Potency: co-treated with 50 nM rosiglitazone unless noted; further: nearly all actives have a fitted effect of over 55% in size; further: potency means the concentration at half of the fitted maximal effect
Outline: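 Cytotoxicity counter screen in PPARg-bla HEK293H cells, same wells as reporter assay. Compounds plus 50 nM rosiglitazone (final) for 17 h at 37 C, then viability read by CellTiter-Glo luminescence.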

[5] = qHTS assay for small molecule agonists of the antioxidant response element (ARE) signaling pathway (AID 743202; active means well fitted activation curve with a large enough effect in the signal ratio in the repeat runs, not every such curve was filed as active; the % refers to the signal ratio; further: potency means the concentration at half of the fitted maximal effect)
Outline: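 ARE-bla HepG2 cells (beta-lactamase reporter under the antioxidant response element), plated 5 hours, then exposed to compounds 16 hours at 37 C. LiveBLAzer B/G FRET substrate added for 2 hours at room temperature; fluorescence intensity read.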

[6] = qHTS assay for small molecule agonists of the antioxidant response element (ARE) signaling pathway - cell viability counter screen (AID 743203; calls by dose curve; further: nearly all actives have a fitted effect of over 55% in size; further: potency means the concentration at half of the fitted maximal effect)
Outline: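 HepG2 cells carrying ARE-driven beta-lactamase; 2,000 cells/well; 5 hrs plating; compound pinned from DMSO; 16 hrs 37C/5% CO2; CellTiter-Glo added; 30 min RT; luminescence.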

[7] = qHTS assay for small molecule activators of the heat shock response signaling pathway - cell viability counter screen (AID 743209); further: nearly all actives have a fitted effect of over 50% in size; further: potency means the concentration at half of the fitted maximal effect
Outline: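 Luminescence from CellTiter-Glo, added after the beta-lactamase FRET read, gave the viability signal. Cells were HSE-bla HeLa treated with DMSO-dissolved compounds for 5 h at 37 C following overnight plating.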

[8] = qHTS assay for small molecule activators of the heat shock response signaling pathway (AID 743210; active means well fitted activation curve with a large enough effect in the signal ratio in the repeat runs, with a control signal flat, not every such curve was filed as active; the % refers to the signal ratio; further: series mostly up to about 63 µM)
Outline: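 HSE-bla HeLa cells (beta-lactamase reporter under heat shock response elements), plated overnight, then exposed to compounds 5 h at 37 C; LiveBLAzer B/G FRET substrate added, 2.5 h at room temperature, fluorescence intensity read.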

[9] = target: Peroxisome proliferator-activated receptor gamma (Homo sapiens) (UniProt P37231); assay: qHTS assay to identify small molecule antagonists of the peroxisome proliferator-activated receptor gamma (PPARg) signaling pathway (AID 743191; calls by dose curve; further: nearly all actives have a fitted effect of over 30% in size; further: potency means the concentration at half of the fitted maximal effect)
Outline: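 GeneBLAzer PPARg UAS-bla HEK293H cells, 5 h post-plating, exposed to compounds 17 h at 37C. LiveBLAzer B/G FRET substrate added for 1 h at room temperature; beta-lactamase reporter read by fluorescence intensity.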

[10] = target: Peroxisome proliferator-activated receptor gamma (Homo sapiens) (UniProt P37231); assay: qHTS assay to identify small molecule agonists of the peroxisome proliferator-activated receptor gamma (PPARg) signaling pathway (AID 743094; active means well fitted activation curve with a large enough effect in the signal ratio in the repeat runs, not every such curve was filed as active; the % refers to the signal ratio; further: potency means the concentration at half of the fitted maximal effect)
Outline: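 Beta-lactamase FRET fluorescence was the read-out after a 1 h room-temperature substrate step, following 17 h compound treatment at 37C of HEK293H cells expressing a UAS-driven bla reporter responsive to PPARg.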

Chain of Peroxisome proliferator-activated receptor gamma (Homo sapiens) (P37231 whole entry, looked up): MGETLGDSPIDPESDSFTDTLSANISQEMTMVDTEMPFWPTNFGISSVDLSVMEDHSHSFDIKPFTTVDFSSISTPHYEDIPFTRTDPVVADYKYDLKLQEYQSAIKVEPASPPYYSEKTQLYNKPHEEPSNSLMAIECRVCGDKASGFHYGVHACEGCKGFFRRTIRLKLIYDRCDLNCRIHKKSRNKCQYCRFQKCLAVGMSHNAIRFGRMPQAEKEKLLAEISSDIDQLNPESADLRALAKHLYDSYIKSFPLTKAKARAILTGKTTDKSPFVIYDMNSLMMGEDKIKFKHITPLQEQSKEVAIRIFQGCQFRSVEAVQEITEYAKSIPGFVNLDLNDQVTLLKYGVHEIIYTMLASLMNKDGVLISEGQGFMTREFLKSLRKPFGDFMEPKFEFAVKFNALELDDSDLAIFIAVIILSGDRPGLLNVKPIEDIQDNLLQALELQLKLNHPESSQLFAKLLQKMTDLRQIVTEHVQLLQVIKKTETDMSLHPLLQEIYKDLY
Chain of Aryl hydrocarbon receptor (Homo sapiens) (P35869 whole entry, looked up): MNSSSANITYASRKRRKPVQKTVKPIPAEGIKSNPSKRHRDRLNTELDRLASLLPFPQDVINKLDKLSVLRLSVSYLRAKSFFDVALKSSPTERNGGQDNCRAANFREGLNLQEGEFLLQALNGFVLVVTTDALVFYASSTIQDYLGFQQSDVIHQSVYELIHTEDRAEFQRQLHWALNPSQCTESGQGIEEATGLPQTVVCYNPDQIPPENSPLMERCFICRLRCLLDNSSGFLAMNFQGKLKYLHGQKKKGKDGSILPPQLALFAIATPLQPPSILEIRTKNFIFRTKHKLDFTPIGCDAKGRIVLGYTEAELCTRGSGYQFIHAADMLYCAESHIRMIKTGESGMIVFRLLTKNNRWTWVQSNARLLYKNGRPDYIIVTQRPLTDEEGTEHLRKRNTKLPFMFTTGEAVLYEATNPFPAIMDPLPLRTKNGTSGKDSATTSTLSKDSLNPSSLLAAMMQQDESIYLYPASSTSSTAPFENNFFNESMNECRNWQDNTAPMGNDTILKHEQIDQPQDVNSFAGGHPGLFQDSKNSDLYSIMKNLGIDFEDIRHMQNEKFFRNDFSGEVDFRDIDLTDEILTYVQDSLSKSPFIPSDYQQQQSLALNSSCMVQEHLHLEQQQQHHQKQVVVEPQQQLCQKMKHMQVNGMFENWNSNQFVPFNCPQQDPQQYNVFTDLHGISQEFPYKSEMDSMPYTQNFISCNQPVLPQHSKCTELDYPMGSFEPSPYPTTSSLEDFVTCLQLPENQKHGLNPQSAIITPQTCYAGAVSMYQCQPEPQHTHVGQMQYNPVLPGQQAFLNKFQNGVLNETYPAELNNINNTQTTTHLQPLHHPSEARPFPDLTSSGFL

Row | Structure (SMILES) | Potency [1] | Potency [2] | Potency [3] | Potency [4] | Potency [5] | Potency [6] | Potency [7] | Potency [8] | Potency [9] | Potency [10]
1 | BrCCCBr | inactive | inactive | inactive | inactive | inactive | inactive | inactive | inactive |  | 
2 | O.O.O.O.O.O.O=S(=O)([O-])[O-].[Ni+2] | inactive | inactive | inactive |  |  | inactive | inactive |  |  | 
3 | CC(C)[C@@H](Nc1ccc(C(F)(F)F)cc1Cl)C(=O)OC(C#N)c1cccc(Oc2ccccc2)c1 (stereo not given in full) | inactive | inactive | inactive | inactive |  | inactive | inactive |  |  | 
4 | CC(=O)[O-].CC(=O)[O-].[Co+2] | inactive | inactive | inactive | inactive |  | inactive | inactive |  |  | 
5 | CCc1cccc(C)c1N(C(=O)CCl)[C@@H](C)COC | inactive | inactive | inactive | inactive | 9.69 µM (active) | inactive | inactive | inactive |  | 
6 | CC(=O)[O-].CC(=O)[O-].O.O.[Zn+2] | inactive | inactive | inactive |  | inactive | inactive | inactive |  |  | 
7 | Brc1cccc(-c2ccccc2)c1 | inactive | inactive | inactive | inactive | inactive | inactive | inactive | inactive |  | 
8 | [F][Sn]([c]1ccccc1)([c]1ccccc1)[c]1ccccc1 | 3.06 µM (active) | inactive | 3.86 µM (active) | 0.616 µM (active) |  | 0.344 µM (active) |  |  |  | 
9 | CCOP(=O)(OCC)Oc1cc(C)nc(C(C)C)n1 | inactive | inactive | inactive | inactive |  | inactive | inactive |  |  | 
10 | CCN(CC)C(=S)S | 8.71 µM (active) and 7.65 µM (active) and 4.86 µM (active) | inactive | inactive and 19.2 µM (active) and 30.6 µM (active) | inactive |  | inactive | 6.98 µM (active) and 2.75 µM (active) |  | inactive | 
11 | Nc1ccccc1-c1ccccc1 | inactive | inactive | inactive | inactive |  | inactive | inactive |  |  | 
12 | COP(=O)(OC)Oc1ccc([N+](=O)[O-])cc1 | inactive | inactive | inactive |  |  | inactive | inactive |  | 17.4 µM (active) | 
13 | CN=C=O | inactive | inactive | inactive | inactive | inactive | inactive | inactive |  |  | 
14 | CC(=O)O.CC(=O)O.CC(=O)O.CC(=O)O.CC(=O)O.CC(=O)O.CC(=O)O.O.O.[Cr].[Cr].[Cr] | inactive | inactive | inactive | inactive |  | inactive | inactive |  |  | 
15 | BrCC(Br)(Br)Br | inactive | inactive |  |  |  |  | inactive |  | inactive | inactive
16 | CCC[CH2][Sn]([CH2]CCC)([CH2]CCC)[CH2]CCC | 43.3 µM (active) | inactive |  | 19.5 µM (active) |  | 15.4 µM (active) |  |  |  | 54.9 µM (active)
17 | CCO/N=C(\CC)C1=C(O)CC(c2c(C)cc(C)cc2C)CC1=O (stereo not given) | inactive | inactive | inactive |  |  | inactive |  | inactive |  | 
